VP16 counter = Gal4-VP16 reporter inhibition counter-screen; Drosophila S2 Gal4-VP16 UAS-luciferase, luminescence, 20 h; 310,000 compounds, 3.5% hits; Potency, µM (titrated, usually from 53.6 µM), for the others: top-dose activity, negative = inhibition, most hits filed as inhibitors;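 also: Gal4-VP16 expression switched on by copper sulfate through the metallothionein promoter; % is scaled to controls: 0 for no effect and ±100 for the full control effect; nearly all actives have a fitted effect of over 50% in size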
Integrin act MD = integrin-mediated muscular dystrophy alleviation activation; AID 624291; 350,000 compounds, 0.064% hits; Potency, µM (highest dose often 38.3 µM), inactives show at the top dose activation, actives largely listed as activators; alpha7betagal myoblasts, beta-gal FDG fluorescence, 48 h;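 also: 100% = response of the positive control SU9516; nearly all actives have a fitted effect of over 60% in size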
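Alpha7betagal+/- myoblasts (passage 13) were plated 16-24 hr, then exposed to compounds (1:260 dilution of DMSO stock) for 48 hours at 37C. After MPER lysis, β-galactosidase reporter activity was read as FDG fluorescence (ex 480/em 540) after 30 minutes.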
RORgamma inh = ROR gamma (mouse) transcription inhibition. 310,000 compounds, 5.4% hits. P51450. Drosophila S2 Gal4-RORgamma UAS-luciferase reporter, 20 h. Potency, µM (titrated, usually from 53.6 µM), for the others: at the highest dose activity change, negative = inhibition, actives largely listed as inhibitors; also: % is scaled to controls: 0 for no effect and ±100 for the full control effect; nearly all actives have a fitted effect of over 60% in size
Target sequence (P51450 whole entry, looked up, the tested form may be a part): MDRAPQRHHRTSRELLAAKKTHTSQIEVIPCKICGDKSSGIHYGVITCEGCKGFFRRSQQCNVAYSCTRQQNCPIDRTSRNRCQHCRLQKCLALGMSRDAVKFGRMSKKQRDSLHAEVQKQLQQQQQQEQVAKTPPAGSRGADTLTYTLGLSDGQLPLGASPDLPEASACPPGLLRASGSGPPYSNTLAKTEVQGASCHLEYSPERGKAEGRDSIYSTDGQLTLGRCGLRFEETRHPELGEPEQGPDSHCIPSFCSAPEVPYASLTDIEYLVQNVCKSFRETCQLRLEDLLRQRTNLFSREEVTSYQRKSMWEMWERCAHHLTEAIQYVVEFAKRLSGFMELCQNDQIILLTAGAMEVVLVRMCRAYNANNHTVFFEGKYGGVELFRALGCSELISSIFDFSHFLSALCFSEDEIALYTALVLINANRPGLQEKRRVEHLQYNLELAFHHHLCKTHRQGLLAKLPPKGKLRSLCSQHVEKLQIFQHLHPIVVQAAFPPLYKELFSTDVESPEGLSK
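Luminescence from a UAS-regulated Photinus luciferase reporter in stably transfected Drosophila Schneider cells is measured; decreased signal marks ROR gamma inhibition. Fusion expression is induced by 700 uM copper sulfate for 20 hr.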
Mito fusion act = blocks mitochondrial division or promotes mitochondrial fusion; S. cerevisiae fusion-defective mutant growth rescue, CellTiterGlo 48 h; Potency, µM (top dose mostly 46.1 µM), for the others: top-dose growth rescue (activation), actives largely listed as activators; 320,000 compounds, 0.23% hits; also: % of control where 0% means no effect; nearly all actives have a fitted effect of over 45% in size
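S. cerevisiae fusion-defective temperature-sensitive mutants (e.g. fzo1-1, mgm1-5) grown 48 h at 37C in YPEG (ethanol/glycerol non-fermentable) medium with 23 nl compound per well; growth rescue read as CellTiterGlo luminescence.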
uPA surface inh = blocks generation of uPA at the cell surface; 330,000 compounds, 0.31% hits; cell surface uPA generation assay, qHTS; Potency, µM (highest dose often 38.3 µM), without a hit: at the highest dose activity change, negative = inhibition, hits mostly inhibitors; AID 540303; active = well fitted inhibition curve with a large enough effect; inconclusive = small, poorly fitted or top-dose-only effect; inactive = no such curve, though single readings can be large or run the other way; tested in mouse RAW 264.7 cells; also: % is scaled to controls: 0 for no effect and ±100 for the full control effect; nearly all actives have a fitted effect of over 55% in size
BCR signal inh = blocks chronic active B-cell receptor signaling; ABC-DLBCL IkBa-CBG/CBR reporter, luminescence ratio, 4 h; Potency, µM (titrated, usually from 46.1 µM), without a hit: at the top dose activity change, negative = inhibition, usual class: inhibitors; 340,000 compounds, 0.05% hits; AID 493014; active = well fitted inhibition curve with a large enough effect in the signal ratio, with a control signal flat, not every such curve was filed as active; inconclusive = small, poorly fitted or top-dose-only effect, or effect the other way, or a change in a side signal; the % refers to the signal ratio;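 also: plate controls were basal doxycycline-induced cells for no effect and cells given 10 µM MG132 for full effect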
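Cell line TMD8 (human ABC DLBCL), stably expressing tet-inducible CBG68-IkBa fusion and CBR; IMDM/0.5% FBS; cpd up to 46 uM; dox induction, 4 h, 37C/5% CO2; dual luminescence; green/red ratio; MG132 control.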
Active calls of the source: *; ? = inconclusive; . = not tested or not shown; [ ] = another dose, or the depositor's remark. A selection: hits, their analogues and other compounds. The true share with any hit is near 5.5%. Unless noted, calls follow the shape of the dose curve; as a rule, active = well fitted curve in the direction sought with a large enough effect; inconclusive = small, poorly fitted or top-dose-only effect, or another doubt; inactive = no such curve, though single readings can be large; an effect the other way counts as inactive or inconclusive. Potency is read from the fitted curve at half-maximal effect.

SMILES | VP16 counter | Integrin act MD | RORgamma inh | Mito fusion act | uPA surface inh | BCR signal inh
COc1ccc(-c2nn(-c3ccccc3)cc2/C=N/NC(=O)c2cccc(S(=O)(=O)Nc3ccccc3OC)c2)cc1 | 1.3µM* | -8% | 1.3µM* | -5% | 4% | ?
Cc1cc(Cl)ccc1NC(=S)Nc1cccnc1 | ? | 17% | 13µM* | -10% | -7% | -1%
Cc1ccc(NC(=S)NC(=O)Cc2ccccc2)c(O)c1 | ? | -23% | 20µM* | -4% | 4% | 5%
C/C(=N\NC(=O)c1ccccc1)c1ccccc1Br | 6.3µM* | 30% | 3.5µM* | -4% | 0% | ?
COc1ccccc1C(N)=S | ? | 15% | 16µM* | -10% | -1% | -3%
Cc1cc(Cl)ccc1NC(=S)NCC(C)C | 7.1µM* | -14% | 4.5µM* | -3% | 1% | ?
CCOC(=O)C1=C(C)Nc2nc3ccccc3n2C1c1ccccc1 (stereo not given) | 5% | 11% | -21% | 1% | 2% | -1%
NC(=O)CCCn1c(C(=O)c2ccc(Cl)cc2)c2ccc([N+](=O)[O-])cc2[n+]1[O-] | . | -16% | . | 0% | 1.4µM* | ?
CCCNS(=O)(=O)c1cccc(C(=O)OCc2cc(=O)oc3cc(OC)ccc23)c1 | 12% | -25% | -1% | ? | -15% | 13µM*
CCCCCCCCCCCCCCCC(=O)OCC(O)C1OC(=O)C(O)=C1O (stereo not given) | 0% | . | 4% | . | . | .
Cc1ccc(NCc2n[nH]c(=S)n2-c2ccccc2)c(C)c1 | ? | 4% | 1.8µM* | -7% | ? | 5%
S=C(NCc1ccccc1)NCc1ccc(CNC(=S)NCc2ccccc2)cc1 | 3% | -5% | 2% | -5% | 7% | -2%
CCOc1cc(Cl)c(S(=O)(=O)NCc2ccccn2)cc1Cl | 20µM* | 4% | 13µM* | 7% | -3% | -3%
CCc1noc(C)c1C(=O)Nc1nnc(C2CCCCC2)s1 | ? | . | 11µM* | 13% | . | -18%
Cc1ccccc1OCC(=O)NCCC1=CCCCC1 | ? | 17% | ? | . | 3% | 6%
C=CCc1c(C)nc2cc(-c3ccc(C)cc3)[nH]n2c1=O | ? | ? | ? | 5% | 11µM* | ?
COc1cc(/C=C/C(=O)OCC(=O)N2c3ccccc3CC2C)cc(OC)c1OC (stereo not given) | . | -19% | . | ? | 10µM* | -6%
c1ccc2c(c1)nnn1c3ccccc3nc21 | ? | . | ? | 19% | . | 9%
CCN1C(=O)[C@@H]2[C@@H](c3ccc(-c4ccc(Cl)c(Cl)c4)c(OC)c3)N3CCCC[C@@]3(C(=O)OC)[C@@H]2C1=O | . | 21% | . | 3% | -1% | 0%
Cn1c(=O)n(C)c2cc(CNCc3ccc(C(=O)O)cc3)ccc21 | . | . | . | . | . | -7%
CC1CCCCN1C(=S)NC(=O)c1ccco1 (stereo not given) | . | -23% | . | -2% | 4% | 0%
CC(C)CC(=O)Nc1ccc2c(c1)OCO2 | -9% | 10% | 6% | 1% | -2% | 3%
CS(=O)(=O)N1CCc2cc(S(=O)(=O)Nc3ccc4c(c3)OCCO4)ccc21 | 18µM* | -38% | ? | -1% | -10% | -5%
NC(=O)CCn1cnc2ccccc21 | 7% | -7% | 2% | 1% | 1% | 4%
C=CCn1c(C)c(C(C)=O)c(N2CCCC2)nc1=S | 2% | 5% | -19% | -2% | -7% | 1%
SMILES | VP16 counter | Integrin act MD | RORgamma inh | Mito fusion act | uPA surface inh | BCR signal inh
CCOc1ccc2nc(NC(=O)CCn3cccc3)sc2c1 | ? | -2% | 5µM* | -2% | -18% | 8%
CC(C)(COP(=O)(O)OP(=O)(O)OC[C@H]1O[C@@H](n2cnc3c(N)ncnc32)[C@H](O)[C@@H]1OP(=O)(O)O)C(O)C(=O)NCCC(=O)NCCS (stereo not given in full) | -12% | . | 11% | . | . | .
COc1ccc(NC(=S)NC(=O)c2ccc(Br)o2)cc1 | ? | 20% | 1µM* | -8% | -6% | 0%
Cc1ccc(Nc2ncnc3sc(C)c(C)c23)cc1C | -1% | -24% | 0% | -8% | 7% | ?
Fc1cccc(NC(=S)N2CCCCC2)c1 | ? | -19% | 13µM* | -10% | 12% | 7%
CCn1c(SC(=O)NC2CCCCC2)nnc1-c1cccs1 | ? | 2% | 7.9µM* | -3% | -3% | -6%
CS(=O)(=O)c1cccc(-c2nnc(NC(=O)c3ccc(S(=O)(=O)N4CCCC4)cc3)o2)c1 | . | -1% | . | -10% | 4% | -8%
COc1ccc(NC(=S)Nc2ccccc2F)c(OC)c1 | -15% | -32% | 11µM* | -10% | -4% | ?
CC(Nc1ncnc2sccc12)c1ccccc1 (stereo not given) | 1.4µM* | -42% | ? | 4% | -8% | 1%
CN(C)C(=O)/C=C\c1cn(-c2ccccc2)nc1-c1ccc2c(c1)OCCO2 | -5% | -19% | ? | 18µM* | -1% | -12%
CCC(=O)Nc1ccc(-c2nc3ccccc3c(=O)o2)cc1 | 16µM* | -38% | -92% | -5% | -12% | ?
O=C(Cc1cccs1)N/N=C/C=C/c1ccccc1[N+](=O)[O-] | -13% | 0% | 2% | 0% | -1% | 12%
COc1cc(CN(C)CC(=O)c2[nH]c(C)c(C(C)=O)c2C)ccc1OC(F)F | 2.8µM* | -31% | 3% | 2% | -11% | ?
COc1cc(/C=C/c2ccc3cccc(O)c3n2)cc(Br)c1OC | 5µM* | -71% | 1.3µM* | 0% | -14% | ?
CC1(C)CCC(C)(C)c2cc(NC(=O)c3ccc(C(=O)O)cc3)ccc21 | -23% | . | -24% | . | . | .
CC1CCN(C(=O)c2ccc(-c3ccccc3Cl)o2)CC1 | . | 40% | . | 16µM* | -3% | ?
Cc1nn(Cc2noc(C(=O)NC3CCC(C)CC3)n2)c(C)c1Br (stereo not given) | -11% | -50% | 12% | -19% | ? | 0%
CCCn1nnc(NC(=S)NC(=O)CC)n1 | 10µM* | 24% | 7.1µM* | -4% | 5% | ?
O=c1c2ccccc2nc(/C=C/c2cccc(Br)c2)n1CCCO | -3% | ? | 35% | 11µM* | -5% | -10%
CCCCCCOC1(c2ccccc2)OC(=O)c2ccccc21 (stereo not given) | -7% | -22% | -14% | -1% | 9% | ?
